Laboratory results taken from PubChem BioAssay (Tox21).
A number with no mark means an inactive call. Results filed as inconclusive are left out. Entries that show only a call come without a potency. Activity calls are given as the source filed them. Unless noted, the call rests on the fitted dose curve; in most records, active means well fitted curve in the direction sought with a large enough effect in the repeat runs; inconclusive means weak or mixed curves; inactive means no such curve, though single readings can be large; an effect the other way counts as inactive or inconclusive.

How the values were obtained:
[1] = qHTS assay for small molecule agonists of the p53 signaling pathway (AID 651631; calls by dose curve; further: nearly all actives have a fitted effect of over 15% in size)
Summary of the method: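 Agonist mode screen using a stably integrated beta-lactamase gene under p53 response elements in HCT-116 cells. Compound exposure lasts 16 h at 37 °C; fluorescence intensity is measured following 2 h FRET substrate loading.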

[2] = qHTS assay for small molecule agonists of the p53 signaling pathway - cell viability (AID 651633; calls by dose curve; further: nearly all actives have a fitted effect of over 30% in size; further: potency means the concentration at half of the fitted maximal effect)
Summary of the method: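 Viability counter-read: CellTiter-Glo luminescence (30 min, room temperature) in the same p53RE-bla plates. These plates had been exposed to compounds for 16 h at 37 C.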

[3] = qHTS assay for small molecule disruptors of the mitochondrial membrane potential - cell viability (AID 720634; calls by dose curve; further: nearly all actives have a fitted effect of over 20% in size; further: potency means the concentration at half of the fitted maximal effect)
Summary of the method: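 Same-well counter-screen: following the MMP dye addition, CellTiter-Glo was added to 1 hr compound-treated HepG2 cells and luminescence read after 30 min at room temperature.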

[4] = qHTS assay for small molecule disruptors of the mitochondrial membrane potential (AID 720635); further: potency means the concentration at half of the fitted maximal effect
Summary of the method: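 Mitochondrial membrane potential tracked with Mito-MPS dye, red aggregates (ex 540/em 590 nm) against green monomers (ex 490/em 535 nm). Compound treatment 1 hr at 37C, dye 30 min in HepG2.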

[5] = qHTS assay to test for compound auto fluorescence at 590 nm (red) in HepG2 cells (AID 720674)
Summary of the method: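 Red autofluorescence (Ex/Em 540/590 nm, Rose Bengal sodium equivalents) was measured in HepG2 cells, 2,000 per well in MEM plus 10% FBS, plated overnight at 37 C. Readings were taken 1 hr after adding 23 nL compound or DMSO, at 37 C and 5% CO2.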

[6] = qHTS assay to test for compound auto fluorescence at 535 nm (green) in HepG2 cells (AID 720675)
[7] = qHTS assay to test for compound auto fluorescence at 460 nm (blue) in HEK293 cells (AID 720678)
Summary of the method: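 HEK293, 2,000 cells/well, 10% dialyzed FBS; attach 4-5 hr 37C; pin compound or DMSO; o/n 37C/5% CO2; fluorescence 405/460 nm; triamterene-equivalent units.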

[8] = qHTS assay to test for compound auto fluorescence at 590 nm (red) in HEK293 cells (AID 720679)
Summary of the method: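 Intensity at 540nm excitation and 590nm emission is reported as Rose Bengal sodium-equivalent autofluorescence. Measurements followed overnight exposure (37C, 5% CO2) of HEK293 cells, 2,000 per well, to 23 nL compound.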

[9] = qHTS assay to test for compound auto fluorescence at 535 nm (green) in HEK293 cells (AID 720680)
[10] = qHTS assay to test for compound auto fluorescence at 460 nm (blue) in HEK293 cell free culture (AID 720681)
Summary of the method: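 Blue fluorescence (Ex 405/Em 460 nm, triamterene-equivalent) was read immediately after pin transfer of compound or DMSO into medium (DMEM, 10% FBS) without cells.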

[11] = qHTS assay to test for compound auto fluorescence at 535 nm (green) in HEK293 cell free culture (AID 720682)
Summary of the method: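 No cells present: wells hold DMEM supplemented with 10% FBS, into which compound or vehicle is pinned. Green emission is then recorded (485 nm excitation, 535 nm emission) and scaled to fluorescein.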

[12] = qHTS assay to test for compound auto fluorescence at 590 nm (red) in HEK293 cell free culture (AID 720683)
Summary of the method: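 Red-channel autofluorescence of compounds in culture medium (DMEM, 10% FBS), no cells, measured at 540/590 nm. Rose Bengal sodium is the reference fluorophore for equivalence.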

[13] = qHTS assay to test for compound auto fluorescence at 590 nm (red) in HepG2 cell free culture (AID 720684)
Summary of the method: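 Cell-free; medium MEM + 10% FBS; compound or DMSO added by pintool; read Ex 540/Em 590 nm; Rose Bengal sodium as red reference fluorophore.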

[14] = qHTS assay to test for compound auto fluorescence at 460 nm (blue) in HepG2 cell free culture (AID 720685)
Summary of the method: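 Cell-free plates of MEM plus 10% FBS received 23 nL compound or DMSO vehicle; blue-channel (405/460 nm) intensity scored against triamterene as reference fluorophore.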

[15] = qHTS assay to test for compound auto fluorescence at 535 nm (green) in HepG2 cell free culture (AID 720686)
[16] = qHTS assay to test for compound auto fluorescence at 460 nm (blue) in HepG2 cells (AID 720687)
Summary of the method: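 Blue-channel autofluorescence (Ex/Em 405/460 nm, triamterene-equivalent) was measured after 1 hr compound exposure at 37 C, 5% CO2. Cells were HepG2, plated overnight at 37 C in MEM plus 10% FBS.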

[17] = target: Glucocorticoid receptor (Homo sapiens) (UniProt P04150); assay: qHTS assay to identify small molecule agonists of the glucocorticoid receptor (GR) signaling pathway (AID 720691; active means well fitted activation curve with a large enough effect in the signal ratio in the repeat runs, not every such curve was filed as active; the % refers to the signal ratio); conditions: GR-bla HeLa, beta-lactamase reporter ratio, 18 h; activation: at 62.4 µM (top of the series) unless noted
Summary of the method: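 A HeLa cervical cancer line expressing GR and a glucocorticoid response element-driven beta-lactamase gene is treated with compounds for 18 h; LiveBLAzer B/G FRET substrate is then applied and fluorescence read.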

[18] = qHTS assay for small molecules that induce genotoxicity in human embryonic kidney cells expressing luciferase-tagged ATAD5 - cell viability (AID 651634; calls by dose curve; further: nearly all actives have a fitted effect of over 25% in size; further: potency means the concentration at half of the fitted maximal effect)
Summary of the method: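 Quantitative high-throughput format. HEK293T cells expressing ATAD5 fused to luciferase were plated at 2,000 cells/well and treated 15.5 hr with compound versus DMSO. Viability was determined by fluorescent live-cell protease substrate, 30 min at 37C.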

[19] = qHTS assay for small molecules that induce genotoxicity in human embryonic kidney cells expressing luciferase-tagged ATAD5 (AID 651632); further: nearly all actives have a fitted effect of over 15% in size
Summary of the method: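 Test compounds were delivered by pin tool onto HEK293T reporter cells (2,000/well) expressing ATAD5 fused to luciferase. After 16 hr at 37C, 5% CO2, Amplite was added for 30 min at room temperature and luminescence was measured.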

[20] = target: Glucocorticoid receptor (Homo sapiens) (UniProt P04150); assay: qHTS assay to identify small molecule antagonists of the glucocorticoid receptor (GR) signaling pathway (AID 720692; active means well fitted inhibition curve with a large enough effect in the signal ratio in the repeat runs, not every such curve was filed as active; the % refers to the signal ratio)
Summary of the method: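 GRE-bla HeLa line, dex-stimulated (5 nM final). Compound exposure 18 h, 37 C. Beta-lactamase FRET read after 2 h RT substrate.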

Sequence of Glucocorticoid receptor (Homo sapiens) (P04150 whole entry, looked up): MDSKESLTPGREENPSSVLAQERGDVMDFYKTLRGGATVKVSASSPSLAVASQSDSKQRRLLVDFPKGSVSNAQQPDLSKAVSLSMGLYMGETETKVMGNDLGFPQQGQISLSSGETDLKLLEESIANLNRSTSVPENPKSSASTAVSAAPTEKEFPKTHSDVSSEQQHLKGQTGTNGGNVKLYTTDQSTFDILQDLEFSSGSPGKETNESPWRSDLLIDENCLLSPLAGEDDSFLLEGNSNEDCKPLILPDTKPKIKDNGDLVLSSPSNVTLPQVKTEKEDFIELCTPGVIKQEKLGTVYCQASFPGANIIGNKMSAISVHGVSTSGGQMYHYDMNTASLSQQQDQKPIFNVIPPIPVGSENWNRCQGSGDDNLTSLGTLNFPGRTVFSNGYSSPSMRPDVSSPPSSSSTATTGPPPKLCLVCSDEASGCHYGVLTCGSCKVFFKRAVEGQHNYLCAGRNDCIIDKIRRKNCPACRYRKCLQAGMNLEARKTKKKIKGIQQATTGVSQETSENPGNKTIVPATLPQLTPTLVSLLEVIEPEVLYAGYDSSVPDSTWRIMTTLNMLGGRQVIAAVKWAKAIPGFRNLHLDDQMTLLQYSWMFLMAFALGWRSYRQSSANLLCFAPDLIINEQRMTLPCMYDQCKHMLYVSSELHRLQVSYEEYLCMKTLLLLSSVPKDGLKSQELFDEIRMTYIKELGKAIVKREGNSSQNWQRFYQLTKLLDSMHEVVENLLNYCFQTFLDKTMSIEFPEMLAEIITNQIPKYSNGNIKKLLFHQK

Structure (SMILES) | Potency [1] | Potency [2] | Potency [3] | Potency [4] | Potency [5] | Potency [6] | outcome [7] | Potency [8] | outcome [9] | outcome [10] | outcome [11] | Potency [12] | Potency [13] | outcome [14] | Potency [15] | outcome [16] | Potency [17] | Potency [18] | Potency [19] | Potency [20]
CCOc1ccc(O)cc1 | inactive | inactive | inactive | inactive | inactive | inactive | inactive | inactive | inactive | inactive | inactive | inactive | inactive | inactive | inactive | inactive | inactive |  |  | 
Cc1cc(N)c2cc(NC(=O)Nc3ccc4nc(C)cc(N)c4c3)ccc2n1 | inactive |  | inactive | 22.1 µM (active) | inactive | inactive |  | inactive | inactive | inactive | inactive | inactive | inactive | inactive | inactive | inactive |  | inactive |  | 
c1cc(CCCc2ccncc2)ccn1 |  | inactive | inactive |  | inactive | inactive | inactive | inactive | inactive | inactive | inactive | inactive | inactive | inactive | inactive | inactive |  | inactive | inactive | inactive
NC(N)=NCCC[C@H](N)C(=O)O |  | inactive | inactive | inactive | inactive | inactive | inactive | inactive | inactive | inactive | inactive | inactive | inactive | inactive | inactive | inactive |  | inactive | inactive | inactive
CCCCCCCCCCCCN1CCCCCC1=O |  | 15.4 µM (active) | 27.3 µM (active) | 27.3 µM (active) |  | inactive | inactive | inactive | inactive | inactive | inactive |  | inactive | inactive | inactive | inactive |  | 61.1 µM (active) | inactive | 
CCc1c(C(=O)NN2CCCCC2)nn(-c2ccc(Cl)cc2Cl)c1-c1ccc(Br)cc1 |  | 13.7 µM (active) | inactive | 24.3 µM (active) | inactive | inactive |  | inactive | inactive | inactive | inactive | inactive | inactive | inactive | inactive | inactive |  | inactive | inactive | 
CCCCCCCCCCCc1ccccc1 |  | inactive | inactive |  | inactive | inactive | inactive | inactive | inactive | inactive | inactive | inactive | inactive | inactive | inactive | inactive | inactive | inactive | inactive | 
